Binding signal data for 9 sequences are collected here from PMC8384837, “Expanding the binding specificity for RNA recognition by a PUF domain”.

PUM1 PUF domain R4-ACG, sequence (Q14671 828-1176 N971A/H972C/Q975G): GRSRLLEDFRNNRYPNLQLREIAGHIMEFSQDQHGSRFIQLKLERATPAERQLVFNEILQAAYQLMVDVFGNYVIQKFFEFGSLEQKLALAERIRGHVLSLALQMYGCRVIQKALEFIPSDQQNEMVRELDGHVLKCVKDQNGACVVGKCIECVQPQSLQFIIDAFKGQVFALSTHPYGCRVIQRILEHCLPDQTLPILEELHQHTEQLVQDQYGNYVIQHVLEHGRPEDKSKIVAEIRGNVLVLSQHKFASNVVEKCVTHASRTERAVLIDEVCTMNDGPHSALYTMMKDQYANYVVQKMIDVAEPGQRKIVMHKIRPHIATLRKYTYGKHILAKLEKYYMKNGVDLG
PUM1 PUF domain R4-GRA, sequence (Q14671 828-1176 N971G/H972R/Q975A): as the sequence (Q14671 828-1176 N971A/H972C/Q975G) above, with A144G, C145R, G148A counted along it

The first assay deals with PUM1 PUF domain R4-ACG (Homo sapiens, UniProt Q14671 828-1176, N971A;H972C;Q975G). Description: yeast three-hybrid, YBZ-1, SC-Leu-His + 0.5 mM 3-AT, 4 days. As to conditions: tags: N-Gal4 AD-HA kept; label: inside an RPR1-promoter hybrid RNA with tandem MS2 sites; ssRNA. A digest of the protocol:
(§1)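 The interaction score is the logarithmic change in variant frequency from input to selection. It uses log2, with a pseudocount of 1 for absent variants, and frequencies came from PCR-amplified, Illumina-sequenced repeat regions. The libraries were Pumilio-1 PUF domains randomized at the three base-contacting residues per repeat, co-expressed with matching RNA elements in strain YBZ-1 (LexA–MS2 coat fusion, HIS3 reporter). Plating lasted four days on SC-Leu (input) or SC-Leu-His + 0.5 mM 3-AT (selection).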
As for “GGCUAGAACUAGUGGAUCCCCCGGCGCCCGGCGGCUCGAGCCCGGGUAAGUGUAAAUAGUCUGCAUGCCGCCGGGCGCCAUGCCUGCAGGUCGACUCUAGAAAACAUG”, the binding signal is 3.13 log2 enrichment (interaction score).

As to “GGCUAGAACUAGUGGAUCCCCCGGCGCCCGGCGGCUCGAGCCCGGGUAAGUGUAUAUAGUCUGCAUGCCGCCGGGCGCCAUGCCUGCAGGUCGACUCUAGAAAACAUG”, the binding signal was 0.66 log2 enrichment (interaction score).

On to “GGCUAGAACUAGUGGAUCCCCCGGCGCCCGGCGGCUCGAGCCCGGGUAAGUGUACAUAGUCUGCAUGCCGCCGGGCGCCAUGCCUGCAGGUCGACUCUAGAAAACAUG”, for which the binding signal is 1.1 log2 enrichment (interaction score).

In the next assay the target is PUM1 PUF domain R4-GRA (Homo sapiens, UniProt Q14671 828-1176, N971G;H972R;Q975A). Described as above. The settings on record: tags: N-Gal4 AD-HA kept; label: inside an RPR1-promoter hybrid RNA with tandem MS2 sites; ssRNA. A digest of the protocol:
as §1
Regarding “GGCUAGAACUAGUGGAUCCCCCGGCGCCCGGCGGCUCGAGCCCGGGUAAGUGUAAAUAGUCUGCAUGCCGCCGGGCGCCAUGCCUGCAGGUCGACUCUAGAAAACAUG”, the binding signal is 4.39 log2 enrichment (interaction score).

As to “GGCUAGAACUAGUGGAUCCCCCGGCGCCCGGCGGCUCGAGCCCGGGUAAGUGUAUAUAGUCUGCAUGCCGCCGGGCGCCAUGCCUGCAGGUCGACUCUAGAAAACAUG”, the binding signal was 2.46 log2 enrichment (interaction score).

Consider “GGCUAGAACUAGUGGAUCCCCCGGCGCCCGGCGGCUCGAGCCCGGGUAAGUGUACAUAGUCUGCAUGCCGCCGGGCGCCAUGCCUGCAGGUCGACUCUAGAAAACAUG”, for which the binding signal was 1.92 log2 enrichment (interaction score).

The next assay has as its target PUM1 PUF domain R3-EWS (Homo sapiens, UniProt Q14671 828-1176, C935E;R936W;Q939S). The description is as above. The settings on record: tags: N-Gal4 AD-HA kept; label: inside an RPR1-promoter hybrid RNA with tandem MS2 sites; ssRNA. A digest of the protocol:
as §1
“GGCUAGAACUAGUGGAUCCCCCGGCGCCCGGCGGCUCGAGCCCGGGUAAGUGUAAAUAGUCUGCAUGCCGCCGGGCGCCAUGCCUGCAGGUCGACUCUAGAAAACAUG”: the binding signal was 3.46 log2 enrichment (interaction score).

Regarding “GGCUAGAACUAGUGGAUCCCCCGGCGCCCGGCGGCUCGAGCCCGGGUAAGUGUAAUUAGUCUGCAUGCCGCCGGGCGCCAUGCCUGCAGGUCGACUCUAGAAAACAUG”, the binding signal was 4.58 log2 enrichment (interaction score).

Regarding “GGCUAGAACUAGUGGAUCCCCCGGCGCCCGGCGGCUCGAGCCCGGGUAAGUGUAAGUAGUCUGCAUGCCGCCGGGCGCCAUGCCUGCAGGUCGACUCUAGAAAACAUG”, the binding signal is 5.34 log2 enrichment (interaction score).

The next assay addresses PUM1 PUF domain R3-GRP (Homo sapiens, UniProt Q14671 828-1176, C935G;Q939P). The assay is described as above. As to conditions: tags: N-Gal4 AD-HA kept; label: inside an RPR1-promoter hybrid RNA with tandem MS2 sites; ssRNA. A digest of the protocol:
as §1
On to “GGCUAGAACUAGUGGAUCCCCCGGCGCCCGGCGGCUCGAGCCCGGGUAAGUGUAAAUAGUCUGCAUGCCGCCGGGCGCCAUGCCUGCAGGUCGACUCUAGAAAACAUG”, for which the binding signal is 4.87 log2 enrichment (interaction score).

In the case of “GGCUAGAACUAGUGGAUCCCCCGGCGCCCGGCGGCUCGAGCCCGGGUAAGUGUAAUUAGUCUGCAUGCCGCCGGGCGCCAUGCCUGCAGGUCGACUCUAGAAAACAUG”, the binding signal is 2.44 log2 enrichment (interaction score).

As for “GGCUAGAACUAGUGGAUCCCCCGGCGCCCGGCGGCUCGAGCCCGGGUAAGUGUAAGUAGUCUGCAUGCCGCCGGGCGCCAUGCCUGCAGGUCGACUCUAGAAAACAUG”, the binding signal was 3.91 log2 enrichment (interaction score).

For the next assay, the target named is PUM1 PUF domain R3-SRC (Homo sapiens, UniProt Q14671 828-1176, C935S;Q939C). The description is as above. As to conditions: tags: N-Gal4 AD-HA kept; label: inside an RPR1-promoter hybrid RNA with tandem MS2 sites; ssRNA. Put shortly: as §1
For the sequence “GGCUAGAACUAGUGGAUCCCCCGGCGCCCGGCGGCUCGAGCCCGGGUAAGUGUAAAUAGUCUGCAUGCCGCCGGGCGCCAUGCCUGCAGGUCGACUCUAGAAAACAUG”, the binding signal was 2.73 log2 enrichment (interaction score).

“GGCUAGAACUAGUGGAUCCCCCGGCGCCCGGCGGCUCGAGCCCGGGUAAGUGUAAUUAGUCUGCAUGCCGCCGGGCGCCAUGCCUGCAGGUCGACUCUAGAAAACAUG”: the binding signal is 2.75 log2 enrichment (interaction score).

As to “GGCUAGAACUAGUGGAUCCCCCGGCGCCCGGCGGCUCGAGCCCGGGUAAGUGUAAGUAGUCUGCAUGCCGCCGGGCGCCAUGCCUGCAGGUCGACUCUAGAAAACAUG”, the binding signal was 4.05 log2 enrichment (interaction score).

For the next assay, the target named is PUM1 PUF domain R7-KYR (Homo sapiens, UniProt Q14671 828-1176, S1079K;N1080Y;E1083R). Described as above. As to conditions: tags: N-Gal4 AD-HA kept; label: inside an RPR1-promoter hybrid RNA with tandem MS2 sites; ssRNA. Put shortly:
as §1
For the sequence “GGCUAGAACUAGUGGAUCCCCCGGCGCCCGGCGGCUCGAGCCCGGGUAAGUGUAAAUAGUCUGCAUGCCGCCGGGCGCCAUGCCUGCAGGUCGACUCUAGAAAACAUG”, the binding signal is 2.75 log2 enrichment (interaction score).

Consider “GGCUAGAACUAGUGGAUCCCCCGGCGCCCGGCGGCUCGAGCCCGGGUAAGUCUAAAUAGUCUGCAUGCCGCCGGGCGCCAUGCCUGCAGGUCGACUCUAGAAAACAUG”, for which the binding signal is 5.86 log2 enrichment (interaction score).

Take “GGCUAGAACUAGUGGAUCCCCCGGCGCCCGGCGGCUCGAGCCCGGGUAAGUAUAAAUAGUCUGCAUGCCGCCGGGCGCCAUGCCUGCAGGUCGACUCUAGAAAACAUG”: the binding signal is 3.64 log2 enrichment (interaction score).

Another assay deals with PUM1 PUF domain R5-DRC (Homo sapiens, UniProt Q14671 828-1176, C1007D;Q1011C). The description is as above. The settings on record: tags: N-Gal4 AD-HA kept; label: inside an RPR1-promoter hybrid RNA with tandem MS2 sites; ssRNA. Put shortly: as §1
“GGCUAGAACUAGUGGAUCCCCCGGCGCCCGGCGGCUCGAGCCCGGGUAAGUGUCAAUAGUCUGCAUGCCGCCGGGCGCCAUGCCUGCAGGUCGACUCUAGAAAACAUG”: the binding signal was 3.58 log2 enrichment (interaction score).

For the sequence “GGCUAGAACUAGUGGAUCCCCCGGCGCCCGGCGGCUCGAGCCCGGGUAAGUGUAAAUAGUCUGCAUGCCGCCGGGCGCCAUGCCUGCAGGUCGACUCUAGAAAACAUG”, the binding signal is 3.83 log2 enrichment (interaction score).

For the sequence “GGCUAGAACUAGUGGAUCCCCCGGCGCCCGGCGGCUCGAGCCCGGGUAAGUGUUAAUAGUCUGCAUGCCGCCGGGCGCCAUGCCUGCAGGUCGACUCUAGAAAACAUG”, the binding signal was 4.23 log2 enrichment (interaction score).
